In PubChem BioAssay:
Active and inactive are the calls of the source.

Experiments:
[1] = optical density shifts of acrAB sulA E. coli – strain DRC41, OD650, 48 h, E. coli filamentation inducer project, primary screen (AID 1152); details: higher = more signal, called active from +8 up or from −8 down;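 also: E. coli MC1000 strain DRC41 lacking acrAB efflux pump and sulA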
[2] = probe aLefty1 binding on compound microarray – biochemical, small-molecule microarray, 635/667 nm fluorescence, primary screen (AID 1153); details: higher = more signal;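 also: score merges spot fluorescence with signal-to-noise ratio from the scanned slide images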
[3] = plasmodial surface anion channel blockers, osmotic lysis – cell-based, P. falciparum Indochina, OD700, 1 h, primary screen (AID 1154); details: P. falciparum Indochina infected RBC osmotic lysis, higher = more signal, called active from +8 up or from −8 down
[4] = plasmodial surface anion channel blockers, osmotic lysis – cell-based, P. falciparum Indochina, OD700, 2 h, primary screen (AID 1155);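 also: lysis reports solute entry through the parasite surface anion channel PSAC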; details: P. falciparum Indochina infected erythrocytes, higher = more signal, called active from +8 up or from −8 down
[5] = changes in parasitized red cell lysis, either direction – P. falciparum Indochina, OD700, 3 h, PSAC antagonist project, primary screen (AID 1156); details: P. falciparum-infected erythrocytes, osmotic lysis, higher = more signal, called active from +8 up or from −8 down
[6] = plasmodial surface anion channel blockers, osmotic lysis – cell-based, P. falciparum Indochina, OD700, 18 h, primary screen (AID 1157); details: P. falciparum Indochina infected erythrocytes, osmotic lysis OD700, 18 h; higher = more signal, called active from +8 up or from −8 down
[7] = S6 kinase pathway phospho-S6 level changes – cell-based, A549, cytoblot, luminescence, serum-stimulated, primary screen (AID 1158); details: 5 h, higher = more signal;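 also: serum-stimulated A549 lung adenocarcinoma cells; signal is phosphorylated S6 detected by cytoblot immunostaining with HRP secondary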
[8] = target: NADPH oxidase 2 (Homo sapiens) (UniProt P04839); assay: compounds shifting NOX2 Amplex Red fluorescence – cell-based, HEK293-NOX2, PMA-stimulated, NOX inhibitor project, primary screen (AID 1159); details: 45 min, higher = more signal, called active from +8 up or from −8 down; also: test concentration not given here
[9] = target: NADPH oxidase 4 (Homo sapiens) (UniProt Q9NPH5); assay: compounds shifting NOX4 Amplex Red fluorescence – cell-based, HEK293-NOX4, tetracycline-induced, NOX inhibitor project, primary screen (AID 1160); details: HEK293-NOX4, Amplex Red H2O2 fluorescence, 45 min; higher = more signal, called active from +8 up or from −8 down
[10] = target: NADPH oxidase 5 (Homo sapiens) (UniProt Q96PH1); assay: compounds shifting NOX5 Amplex Red fluorescence – cell-based, HEK293-NOX5, NOX inhibitor project, primary screen (AID 1161); details: HEK293-NOX5, ionomycin, 45 min, higher = more signal
[11] = compound effects on lung adenocarcinoma cell viability – A549, calcein-AM fluorescence, 48 h, basal, profiling panel (AID 1162); details: higher = more signal; also: test concentration not given here
[12] = compound effects on differentiated 3T3-L1 adipocyte viability – cell-based, 3T3-L1 adipocytes, calcein-AM fluorescence, 48 h, basal, profiling panel (AID 1163); details: 3T3-L1 adipocytes viability, higher = more signal; also: test concentration not given here
[13] = compound effects on hepatocellular carcinoma cell viability – HepG2, calcein-AM fluorescence, 48 h, basal, profiling panel (AID 1164); details: higher = more signal; also: test concentration not given here
[14] = compound effects on multiple myeloma cell viability – MM1S, calcein-AM fluorescence, 48 h, basal, profiling panel (AID 1165); details: higher = more signal;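 also: viability of MM1S multiple myeloma cells under basal unstimulated conditions; test concentration not given here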
[15] = calcein-AM signal in unstimulated myeloma cells – cell-based, calcein-AM fluorescence, 48 h, PK04 Diversity Set, profiling panel (AID 1166); details: RPMI8226 myeloma viability, higher = more signal;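 also: cells grown under basal conditions without added stimulus; test concentration not given here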
[16] = JC-1 mitochondrial signal, unstimulated HepG2 cells – cell-based, JC-1 fluorescence, 24 h, 100 nL compound, profiling panel (AID 1167); details: HepG2 mitochondrial potential, higher = more signal; also: test concentration not given here
[17] = JC-1 mitochondrial signal, unstimulated adipocytes – cell-based, JC-1 fluorescence, 3T3-L1 adipocytes, 24 h, 100 nL compound, profiling panel (AID 1168); details: JC-1 mitochondrial fluorescence, higher = more signal, called active from +8 up or from −8 down; also: test concentration not given here
[18] = JC-1 mitochondrial signal, unstimulated myeloma cells – cell-based, JC-1 fluorescence, RPMI8226, 24 h, 100 nL compound, profiling panel (AID 1169); details: JC-1 mitochondrial potential fluorescence, higher = more signal; also: test concentration not given here
[19] = JC-1 mitochondrial signal, unstimulated MM1S myeloma – cell-based, JC-1 fluorescence, 24 h, 100 nL compound, profiling panel (AID 1170); details: MM1S mitochondrial potential, higher = more signal; also: test concentration not given here
[20] = resazurin metabolic signal in A549 cells – cell-based, resazurin fluorescence, 24 h, PK04 Diversity Set, profiling panel (AID 1171); details: A549 viability, higher = more signal, called active from +8 up or from −8 down; also: test concentration not given here

Sequence of NADPH oxidase 5 (Homo sapiens) (Q96PH1 whole entry, looked up): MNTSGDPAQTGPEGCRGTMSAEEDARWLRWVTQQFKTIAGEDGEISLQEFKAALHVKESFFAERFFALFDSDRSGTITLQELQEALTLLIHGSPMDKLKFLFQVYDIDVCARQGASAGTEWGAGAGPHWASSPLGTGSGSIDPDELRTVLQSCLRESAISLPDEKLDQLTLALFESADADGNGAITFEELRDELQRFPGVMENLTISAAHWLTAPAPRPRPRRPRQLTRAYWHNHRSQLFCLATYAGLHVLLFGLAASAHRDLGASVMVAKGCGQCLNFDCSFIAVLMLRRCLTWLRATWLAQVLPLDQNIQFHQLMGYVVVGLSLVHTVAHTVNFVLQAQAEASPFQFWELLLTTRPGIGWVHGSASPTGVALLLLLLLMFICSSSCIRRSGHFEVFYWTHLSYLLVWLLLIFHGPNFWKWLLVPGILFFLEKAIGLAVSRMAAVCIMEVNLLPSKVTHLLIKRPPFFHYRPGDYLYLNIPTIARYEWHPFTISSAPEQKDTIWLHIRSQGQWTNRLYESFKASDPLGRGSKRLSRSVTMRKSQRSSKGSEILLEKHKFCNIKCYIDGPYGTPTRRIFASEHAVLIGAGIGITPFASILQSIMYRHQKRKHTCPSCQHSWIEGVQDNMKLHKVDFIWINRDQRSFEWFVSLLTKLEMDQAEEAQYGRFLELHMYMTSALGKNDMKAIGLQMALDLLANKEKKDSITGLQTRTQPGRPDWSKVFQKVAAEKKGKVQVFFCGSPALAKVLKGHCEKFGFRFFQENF
Sequence of NADPH oxidase 4 (Homo sapiens) (Q9NPH5 whole entry, looked up): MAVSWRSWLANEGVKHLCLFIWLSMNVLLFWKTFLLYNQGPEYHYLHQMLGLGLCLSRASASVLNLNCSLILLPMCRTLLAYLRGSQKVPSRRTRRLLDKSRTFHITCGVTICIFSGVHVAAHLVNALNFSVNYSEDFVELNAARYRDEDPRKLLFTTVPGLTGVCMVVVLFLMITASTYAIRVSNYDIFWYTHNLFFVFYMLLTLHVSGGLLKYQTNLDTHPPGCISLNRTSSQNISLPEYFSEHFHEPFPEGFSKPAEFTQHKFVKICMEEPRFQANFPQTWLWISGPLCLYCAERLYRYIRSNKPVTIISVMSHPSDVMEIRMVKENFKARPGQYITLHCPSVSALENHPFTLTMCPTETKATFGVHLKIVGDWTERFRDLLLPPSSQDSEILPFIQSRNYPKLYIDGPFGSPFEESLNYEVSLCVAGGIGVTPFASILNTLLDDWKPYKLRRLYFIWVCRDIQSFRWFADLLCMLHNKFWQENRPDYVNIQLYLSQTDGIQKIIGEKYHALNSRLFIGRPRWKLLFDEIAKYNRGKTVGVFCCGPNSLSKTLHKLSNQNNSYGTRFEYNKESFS
Sequence of NADPH oxidase 2 (Homo sapiens) (P04839 whole entry, looked up): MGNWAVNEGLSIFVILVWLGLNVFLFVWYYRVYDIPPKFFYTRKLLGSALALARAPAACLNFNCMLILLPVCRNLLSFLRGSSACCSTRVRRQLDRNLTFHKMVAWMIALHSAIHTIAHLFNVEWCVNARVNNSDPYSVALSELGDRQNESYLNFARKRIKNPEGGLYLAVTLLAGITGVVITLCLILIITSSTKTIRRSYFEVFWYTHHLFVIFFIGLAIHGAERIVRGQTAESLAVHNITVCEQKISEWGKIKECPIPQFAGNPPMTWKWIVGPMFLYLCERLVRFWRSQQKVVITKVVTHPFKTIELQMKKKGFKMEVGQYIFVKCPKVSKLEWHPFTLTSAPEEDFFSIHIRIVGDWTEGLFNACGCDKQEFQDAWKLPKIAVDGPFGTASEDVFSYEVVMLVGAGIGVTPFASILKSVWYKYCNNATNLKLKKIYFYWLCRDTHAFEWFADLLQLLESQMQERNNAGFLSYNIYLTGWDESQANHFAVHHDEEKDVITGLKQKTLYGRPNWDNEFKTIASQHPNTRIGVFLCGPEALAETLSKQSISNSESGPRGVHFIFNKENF

SMILES	z-score [1]	composite z-score [2]	z-score [3]	z-score [4]	z-score [5]	z-score [6]	z-score [7]	z-score [8]	z-score [9]	z-score [10]	z-score [11]	z-score [12]	z-score [13]	z-score [14]	z-score [15]	z-score [16]	z-score [17]	z-score [18]	z-score [19]	z-score [20]
CN(C)c1ccc(C(O)C2C=CC3C(=O)N(c4ccccc4)C(=O)C3N2Nc2ccccc2F)cc1 (stereo not given)	-1.4 (inactive)	0.284	4.37 (inactive)	1.2 (inactive)	0.252 (inactive)	0.586 (inactive)	-0.288	-2.5 (inactive)	-4.43 (inactive)	-3.99	-0.225	-0.528	-0.799	-0.343	-1.18	-2.24	-1.08 (inactive)	0.109	-0.0359	-0.416 (inactive)
CCOC(=O)CCN1C(=O)[C@H]2[C@H]3[C@H](O)[C@H](O)CC(=O)[C@H]3CC[C@H]2C1=O	-1.98 (inactive)	-0.0984	-0.062 (inactive)	-0.426 (inactive)	-0.451 (inactive)	-1.42 (inactive)	1.11	-0.513 (inactive)	0.947 (inactive)	-0.00675	-0.439	1.43	0.0368	-0.904	-0.122	-0.103	-0.237 (inactive)	0.0295	-1.28	-0.125 (inactive)
CCOC(=O)CCN1C(=O)[C@H]2[C@H]3[C@H](O)[C@H](O)CC(=NOCc4ccccc4)[C@@H]3CC[C@H]2C1=O	-0.505 (inactive)	-0.094	1.61 (inactive)	0.885 (inactive)	-0.059 (inactive)	0.429 (inactive)	-0.32	-0.104 (inactive)	0.593 (inactive)	1.14	0.16	0.112	-0.149	-0.104	1.16	-0.761	-0.522 (inactive)	-0.043	-0.362	-0.0452 (inactive)
CC(CCN1CCCCc2nc(C)c(C)cc21)=NOC(C)CN1CCCCc2nc(C)c(C)cc21 (stereo not given)	-2.08 (inactive)	0.235	1.38 (inactive)	0.329 (inactive)	0.964 (inactive)	0.587 (inactive)	-0.839	-1.47 (inactive)	-3.07 (inactive)	-1.31	-0.282	-0.0335	-1.12	-2.33	-0.696	3.61	-1.2 (inactive)	0.308	-0.16	0.661 (inactive)
CO[C@@H]1COC(=O)CC=C[C@@H](C)[C@@H]2C=C[C@H](O)[C@@H](COC(=O)CCC[C@H]1C)O2	-0.457 (inactive)	0.425	-0.977 (inactive)	-1.66 (inactive)	-0.184 (inactive)	-2.26 (inactive)	0.49	-0.521 (inactive)	0.319 (inactive)	0.312	0.438	-0.717	-0.101	-0.567	0.403	-0.016	-0.546 (inactive)	-0.347	-1.23	-0.165 (inactive)
C[C@@H]1C=CCC(=O)OC[C@H](C)C(=O)N2CCC[C@H]2C(=O)OC1	0.665 (inactive)	-0.384	0.29 (inactive)	0.149 (inactive)	1.11 (inactive)	0.097 (inactive)	-0.39	-0.49 (inactive)	0.445 (inactive)	-0.764	-0.581	0.0764	-0.492	0.13	-0.665	-0.248	-1.27 (inactive)	0.363	-0.583	-0.0059 (inactive)
CC(C)(C)N1CC=CC23O[C@@H]4C=CCCOC(=O)C4[C@H]2C(=O)N(CCCCCO)[C@@H]3C1=O (stereo not given in full)	0.499 (inactive)	0.0919	1.03 (inactive)	0.396 (inactive)	1.98 (inactive)	0.159 (inactive)	-0.186	1.26 (inactive)	0.385 (inactive)	1.75	-0.415	0.231	2.16	1.87	0.227	0.705	0.18 (inactive)	0.117	-0.29	0.0951 (inactive)
O=C1[C@H]2[C@H]3[C@H](O)[C@H](O)CC(=NO[C@@H]4O[C@H](CO)[C@@H](O)[C@H](O)[C@H]4O)[C@@H]3CC[C@H]2C(=O)N1Cc1ccccc1	0.755 (inactive)	-0.115	1.3 (inactive)	0.893 (inactive)	0.742 (inactive)	0.475 (inactive)	0.62	0.0811 (inactive)	1.14 (inactive)	-0.0503	0.255	-0.612	-0.379	-0.176	1.03	0.981	-0.173 (inactive)	-0.61	-1.98	0.222 (inactive)
COC(=O)C1=C(C)N(Cc2ccccc2)[C@]23O[C@](C(=O)OC)(C(=O)N2[C@@H]1c1ccccc1)[C@H]1CCOC(=O)[C@H]13	-0.238 (inactive)	-0.0984	0.951 (inactive)	-0.0468 (inactive)	1.3 (inactive)	0.443 (inactive)	-0.537	0.902 (inactive)	0.805 (inactive)	1.06	0.589	0.109	-0.21	0.0449	-0.808	0.74	0.642 (inactive)	-0.139	-0.0135	0.516 (inactive)
O=C1NC(=O)C2C1C=CC(C(O)Cc1ccccc1)N2Nc1ccccn1 (stereo not given)	0.79 (inactive)	0.165	0.541 (inactive)	-0.67 (inactive)	-0.255 (inactive)	-0.422 (inactive)	0.91	-1.58 (inactive)	-2.54 (inactive)	-1.8	0.379	-0.949	1.16	-0.171	-0.87	0.0266	0.272 (inactive)	0.477	-0.684	-1.22 (inactive)
COC(=O)[C@@]1(Cc2ccc(OC)cc2)[C@H]2c3cc(C(=O)N4CCCC4)n(Cc4cc(F)c(F)c(F)c4)c3C[C@H]2CN1C(=O)c1ccccc1	-2.13 (inactive)	2.39	1.1 (inactive)	1.07 (inactive)	0.718 (inactive)	0.911 (inactive)	-0.215	1.01 (inactive)	-0.256 (inactive)	0.603	-1.19	-0.0755	-0.521	-1	-3.11	1.31	-1.6 (inactive)	-0.87	-1.2	-1.08 (inactive)
